Measurements published in PubChem BioAssay AID368 (University of Pittsburgh Molecular Library Screening Center, 2006).
Out of some 65,000 compounds screened, about 85 (0.1%) were called active. Cut-off read from the data, not from the text of the source: active = inhibition above about 50%; inactive = the rest. Only a selection was taken, and actives are over-represented in it overall.

molecular target: M-phase inducer phosphatase 2 (Homo sapiens) (UniProt P30305); experiment: inhibitors of Cdc25B phosphatase catalytic domain, primary screen, biochemical, OMFP fluorescence (AID 368); conditions: recombinant Cdc25B, OMFP fluorescence Ex485/Em525; hits give high values;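 compounds tested at 10 µM final in the well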
Sequence (P30305 whole entry, looked up, the tested form may be a part): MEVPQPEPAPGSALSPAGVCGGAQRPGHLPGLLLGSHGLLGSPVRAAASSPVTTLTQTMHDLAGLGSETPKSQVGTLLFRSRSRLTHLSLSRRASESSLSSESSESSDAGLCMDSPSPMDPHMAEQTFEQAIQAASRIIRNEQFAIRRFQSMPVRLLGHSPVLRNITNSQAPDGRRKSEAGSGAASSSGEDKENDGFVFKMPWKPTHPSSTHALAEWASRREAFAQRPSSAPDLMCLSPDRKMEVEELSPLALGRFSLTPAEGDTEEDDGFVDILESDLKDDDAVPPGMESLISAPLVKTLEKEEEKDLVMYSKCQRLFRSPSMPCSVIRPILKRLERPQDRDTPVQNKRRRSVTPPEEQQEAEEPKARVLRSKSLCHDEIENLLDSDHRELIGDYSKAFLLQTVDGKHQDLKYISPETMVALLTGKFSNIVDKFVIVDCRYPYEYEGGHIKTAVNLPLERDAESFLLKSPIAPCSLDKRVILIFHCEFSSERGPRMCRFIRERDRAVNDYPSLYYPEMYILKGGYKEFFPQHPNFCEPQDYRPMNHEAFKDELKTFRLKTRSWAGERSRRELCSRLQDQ

inhibition, inactive:
CCOC(=O)c1sc2nc(CSCC(=O)OCc3ccc(C(=O)OC)o3)[nH]c(=O)c2c1C -1.69%
CC(C)C(c1nnnn1C1CCCC1)N1CCN(c2ccccc2F)CC1 (stereo unspecified) -10.2%
COCCNC(=O)C(c1ccc(C)o1)N(Cc1cccs1)C(=O)c1snc(C(N)=O)c1N (stereo unspecified) -5.11%
Fc1cc(F)c2nc(N3CCOCC3)sc2c1 0.504%
COc1ccc(C(=O)N2CCC(C(=O)Nc3cccc(C)c3)CC2)cc1OC -5.03%
CCOC(=O)c1ccc(-c2ccc(C(=O)Nc3cccnc3)o2)cc1 -8.16%
c1nnc2c3c4c(sc3ncn12)CCC4 0.998%
Cc1ccc(S(=O)(=O)N2CCC(C(=O)OCC(=O)N3CC(=O)Nc4ccccc43)CC2)cc1 -6.66%
CC(=O)Nc1ccn(Cc2c(F)cccc2Cl)n1 -13%
CCOC(=O)c1c(NC(=O)c2cccs2)sc(C)c1C -1.19%
CCOC(=O)c1[nH]cnc1C(=O)NC1CCCCC1 -0.873%
CCCCc1cc(=O)oc2cc(C)cc(OCc3nn[nH]n3)c12 -4.64%
O=C(C1=C(O)C(=O)N(Cc2ccccc2)C1c1cccnc1)c1ccco1 (stereo unspecified) -7.28%
CCN(CCCCOC(=O)c1ccc(OC)c(OC)c1)C(C)Cc1ccc(OC)cc1 (stereo unspecified) -19.9%
O=C1c2ccccc2C(=O)N1CCc1nn[nH]n1 2.01%
COc1ccc(-c2nnn(CC(=O)N(CCO)C(C(=O)NC3CCCC3)c3ccc(F)cc3)n2)cc1 (stereo unspecified) -0.846%
O=C(Cn1c(-c2ccc(Cl)cc2)noc1=O)N1CCN(c2ccccc2F)CC1 -5.95%
O=S(=O)(c1ccc2ccccc2c1)N1CCN(S(=O)(=O)N2CCOCC2)CC1 -4.37%
Cc1nc2c(-c3ccccc3)c(C)[nH]n2c(=O)c1Cl -4.09%
O=S(=O)(Nc1ccccc1N1CCOCC1)c1ccc(Cl)s1 -16%
Cc1occc1C(=O)Nc1cccc(Cn2cccn2)c1 -8.98%
